# MazF activator: activators of E. coli MazEF toxin-antitoxin RNase, primary screen, biochemical, fluorescence, uHTS; activation, % at 20 µM; AID 504720, 2011; FAM/BHQ RNA-DNA oligo cleavage fluorescence, 5 h; actives 0.32% (n = 350,000); Endoribonuclease toxin MazF (Escherichia coli (strain K12)), P0AE70; in the data active = activation above about 50%
# BoNT-F LC inh: BoNT/F light chain protease inhibitors, primary screen, biochemical, flow cytometry, MLPCN library. Botulinum neurotoxin type F light chain protease (Clostridium botulinum). actives 0.22% (n = 360,000). Multiplex microsphere protease cleavage assay. inhibition, % at 10 µM. AID 588497, 2011; in the data active = inhibition above about 35%, passing the limit was not always enough; inconclusive = no clear call, values can overlap the other calls; also: plate controls were buffer without enzyme for full effect and enzyme alone for no effect
# Anthrax LF prot: Bacillus anthracis LF protease inhibitors, primary screen, biochemical, multiplex microsphere, MLPCN library; multiplex microsphere protease cleavage assay; inhibition, % at 10 µM; actives 0.12% (n = 360,000); AID 588501, 2011; also: plate controls were buffer without enzyme for full effect and enzyme alone for no effect
# BoNT A protease: BoNT/A light chain protease inhibitors, primary screen, biochemical, flow cytometry, MLPCN library; AID 588499, 2011; actives 0.17% (n = 360,000); inhibition, % at 10 µM; Botulinum neurotoxin type A light chain protease (Clostridium botulinum A str. ATCC 3502); multiplex microsphere protease substrate cleavage; also: plate controls were buffer without enzyme for full effect and enzyme alone for no effect
# Autofluor counter: counter-screen for toxin protease inhibitors: compound fluorescence; compound autofluorescence counterscreen, microsphere flow cytometry; active compounds read high; fluorescence intensity (no concentration beside the values); actives 3.1% (n = 360,000); AID 624483; in the data active = fluorescence intensity above about 16000; inconclusive = no clear call, values can overlap the other calls
# * = called active by the depositor; ? = inconclusive; / = not tested or not shown. The list is not random: actives were taken first. Their share in the collection is about 3.7%. Rule as the data show it, unless noted: active = inhibition above about 30%; inconclusive = no clear call, values can overlap the other calls; inactive = below that.
SMILES,MazF activator,BoNT-F LC inh,Anthrax LF prot,BoNT A protease,Autofluor counter
Cc1cc(C(=O)Nc2sc(C)c(C)c2C#N)c(C)o1,6.9,-1.8,1.8,?,16457*
O=C(O)CC(NC(=O)C12CC3CC(CC(C3)C1)C2)c1ccc(OC2CCCC2)cc1 (stereo not given),3.3,2.1,-3.5,0.3,3399
COc1cc(C(=O)N2Cc3cc4ccccc4nc3C2C)cc(OC)c1OC (stereo not given),-13.1,-3.5,-5.1,-0.1,3537
O=C(OCc1ccccc1)/C(=C/c1cccc([N+](=O)[O-])c1)NC(=O)c1ccco1,2.9,1.9,1.9,1.9,4165
Cc1ccc(N2CN=c3s/c(=C\c4ccccn4)c(=O)n3C2)cc1,-10.4,3.7,1.3,?,18880*
O=C1/C(=C\c2ccco2)NC(=S)N1c1ccccc1,24.5,-8.6,0.7,7.3,2570
COCc1nnc(NC(=O)c2ccccc2Oc2ccccc2)s1,-0.2,-10.9,-3.9,-2.0,5555
Cc1ccc(S(=O)(=O)NCCC(C)C)cc1[N+](=O)[O-],8.9,1.6,-1.5,-0.5,2533
CC(C)(C)N(Cc1ccccc1)C(=O)COC(=O)/C=C/c1ccc2c(c1)OCO2,-12.6,-2.5,3.8,1.7,8789
CCN1CCC2(CCNC2)C1 (stereo not given),4.6,1.1,-2.6,-0.8,16425*
O=C(COC(=O)c1ccc2c(c1)OCCO2)Nc1cc(Cl)ccc1Cl,52.8*,-13.1,0.5,-0.4,4336
CCCn1c(SC(C)C(=O)N2CCOCC2)nc2ccc(Br)cc2c1=O (stereo not given),-4.9,-3.6,-5.8,-0.6,4572
Cc1ocnc1C(=O)Nc1ccc(Cl)cc1,3.0,-4.2,-6.3,-1.7,20071*
FC(F)(F)c1cc(-c2ccco2)nc(N2CCN(Cc3ccccc3)CC2)n1,-12.4,-8.9,-4.0,-5.6,21755*
CC1CCN(S(=O)(=O)c2cccc(C(=O)NCc3ccco3)c2)CC1,-10.9,-3.3,-2.9,-1.1,23763*
CC1=C(c2ccccc2)C(=S)NC(C)(C)C1,-6.0,?,16.5,?,4270
N#CC1=C(N)Oc2n[nH]c(-c3ccc(F)cc3)c2C1c1cccc(OC(=O)N2CCOCC2)c1 (stereo not given),4.4,/,/,/,/
CNC(=O)c1csc(-c2ccc(C)cc2)n1,-4.7,2.7,-9.0,2.1,20516*
COC(=O)c1ccccc1NC(=O)N1CCN(Cc2ccco2)CC1,1.7,1.5,-2.0,-0.6,2394
CC(=O)NCCOC(=O)Nc1cccnc1,-1.0,-3.2,-0.1,0.5,5709
O=C(NCc1ccco1)C1Cc2ccccc2CN1C(=O)c1ccco1 (stereo not given),-11.6,-4.9,-1.3,0.0,4687
Cc1cc(S(=O)(=O)Nc2cccnc2)c(C)s1,1.3,-4.6,0.1,-0.6,4703
CN(CC(=O)Nc1ccccc1Br)c1ncnc2sccc12,57.3*,1.0,-1.8,-0.1,4398
CC(C)CC(c1nnnn1C1CCCC1)N1CCC(C(N)=O)CC1 (stereo not given),0.7,1.6,1.8,-0.6,4599
CCCNC(=O)CCn1nc(-c2ccc(C)cc2)c2ccccc2c1=O,3.9,13.4,5.9,0.5,3718
SMILES,MazF activator,BoNT-F LC inh,Anthrax LF prot,BoNT A protease,Autofluor counter
Cc1ccc(CNn2cnnc2SCc2ccc(F)cc2)cc1,-0.7,-0.7,-2.9,-0.2,22609*
COc1ccc(-c2csc(N(CCCN(C)C)C(=O)c3cccs3)n2)cc1,17.2,-5.6,0.3,?,21006*
CCOC(=O)NC(=O)c1cn(CCNCCO)c(=O)[nH]c1=O,6.5,0.8,0.2,-0.1,3817
Cc1c(CCC(=O)O)c(=O)oc2cc(OCc3cccc(Cl)c3)ccc12,-8.6,39.7*,3.9,0.2,3151
CCC(=O)Nc1ccccc1C(=O)NC1CCCCC1,6.0,3.4,-0.3,1.8,21479*
Cc1ccccc1-c1cc(C(=O)Nc2sc(C(=O)OC(C)C)c(C)c2C#N)c2ccccc2n1,-10.5,0.8,-3.6,1.7,16235*
COCCSc1ccccc1C(=O)Nc1nnc(COC)s1,5.4,1.2,1.1,-0.1,23162*
CC1CC(=O)c2cnc(Nc3ccccc3)nc2C1 (stereo not given),1.3,3.5,0.2,2.7,22489*
Cn1c(CN2CCCCC2)nc2cc(NC(=O)c3ccccc3)ccc21,5.1,1.2,3.7,1.8,22188*
CC1Cc2ccccc2N1C(=O)Cn1c(=O)cc(O)c2ccccc21 (stereo not given),2.2,-9.0,-3.5,?,24078*
C(=N\Nc1nc(-c2ccccc2)cs1)/c1cccnc1,-5.6,-9.9,-5.9,-4.9,23863*
C/C(=N\NC(=O)c1ccccc1)c1ccc2c(c1)OCO2,5.7,4.3,1.7,0.2,22585*
CCCCn1c(=N)n(CC(O)COc2cccc(C)c2)c2ccccc21 (stereo not given),27.1,-5.6,-3.5,-2.6,23566*
Clc1ccc(CSc2ncn(-c3ccccc3)n2)cc1,-14.8,-8.3,-1.3,-6.4,21528*
CCCCNCCCOc1ccc(C)cc1Br,1.6,-8.6,-0.2,-0.6,2206
COc1ccc(N=Nc2[nH]c3ccc(C)cc3c2O)cc1,4.1,-0.8,-2.9,-0.4,2557
O=C(c1ccc([N+](=O)[O-])cc1)N(Cc1ccc(Cl)cc1)N1C(=O)CCCC1=O,6.7,-6.2,-1.6,-5.0,17414*
CC(=O)Nc1cccc(OCC(=O)Nc2ccccc2)c1,5.1,-2.8,-14.0,0.2,7096
CC(=O)c1ccc(NC(=O)CSc2nnc(NC(=O)CN3CCOCC3)s2)cc1,-0.5,-4.0,-3.3,0.0,5339
CCOc1cc(C(=S)N2CCOCC2)ccc1OC(=O)c1cc(OC)c(OC)c(OC)c1,-10.3,11.5,1.1,0.4,3793
CCc1ccc(C(=O)OCC(=O)N(CC)c2c(N)n(Cc3ccccc3)c(=O)[nH]c2=O)cc1,-1.5,-4.0,-4.3,-0.1,4008
CN(C)S(=O)(=O)c1c(Cl)cccc1Cl,10.7,0.7,0.5,0.7,23563*
CN(Cc1c(F)cccc1Cl)C(=O)c1ccc(NC(=O)CC2SC(N3CCCC3)=NC2=O)cc1 (stereo not given),-2.4,8.6,4.0,2.4,4378
O=C(Nc1ccccc1N1CCOCC1)c1ccccc1[N+](=O)[O-],1.9,-2.4,-0.2,-2.0,24174*
CC1(C)NC(=O)N(CCCCOc2ccc(Cl)cc2)C1=O,-8.5,-5.6,-0.3,-2.9,23237*
CCc1nc(SCC(=O)Nc2ccc3c(c2)OCCO3)c2oc3ccccc3c2n1,-15.2,5.1,-1.3,-0.3,2148
